Source: PubChem BioAssay
Several values for one entry are separate records, joined by “and”; a condition that tells them apart may be missing. Equal entries are not always repeated. Results filed as inconclusive are left out. Activity calls are given as the source filed them.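 How the source made its calls, unless noted: active means normalized viability below 100% at a tested concentration; inactive means the rest.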

Tests used:
[1] = liver-stage malaria parasite load reduction – cell-based, known kinase inhibitor set, luminescence, hepatoma host viability (AID 624392; call rule not given here;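 further: infected cells incubated roughly two days before readout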); details: Plasmodium liver stage in hepatoma cells, luciferase luminescence, concentration not given here; liver cell % of control: measured here: host liver cell viability; parasite % of control: stronger effect = lower value
[2] = viability loss in pontine glioma line – cell-based, SU-DIPG-XVII, MIPE5.0, CellTiter-Glo, qHTS, dose response (AID 1347060; cut-off not given, nearly all actives have AC50 up to about 26 µM;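 further: cells exposed to compound for 48 hours before viability readout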); details: CellTiter-Glo ATP luminescence
[3] = viability loss in pontine glioma line – cell-based, JHH-DIPG-1, MIPE4.0, CellTiter-Glo, qHTS, dose response (AID 1347062; cut-off not given, nearly all actives have AC50 up to about 27 µM;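 on AC50: cells exposed to compound for two days before readout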); details: JHH-DIPG-1 viability, CellTiter-Glo ATP luminescence
[4] = viability loss in pontine glioma line – cell-based, SU-DIPG-IV, MIPE4.0, CellTiter-Glo, qHTS, dose response (AID 1347063; cut-off not given, nearly all actives have AC50 up to about 30 µM;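 further: compound exposure lasted 48 hours before the viability readout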); details: CellTiter-Glo ATP luminescence
[5] = viability loss in pontine glioma line – cell-based, SU-DIPG-XIII, MIPE5.0, CellTiter-Glo, qHTS, dose response (AID 1347064; cut-off not given, nearly all actives have AC50 up to about 23 µM;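 on AC50: cells exposed to compound for 48 hours before the viability read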); details: CellTiter-Glo ATP luminescence
[6] = viability loss in pontine glioma line – cell-based, SU-DIPG-XXV, MIPE5.0, CellTiter-Glo, qHTS, dose response (AID 1347065; cut-off not given, nearly all actives have AC50 up to about 26 µM;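 further: cells exposed to compound for 48 hours before ATP readout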); details: CellTiter-Glo ATP luminescence
[7] = viability loss with induced miR-34 in A549 – imaging, A549 dox-inducible miR-34, nuclei and caspase counts, primary screen (AID 1347080;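 active means compounds whose cell count with miR-34 switched on is under 0.7 times the count with it off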); details: A549 miR-34 inducible, Hoechst nuclei count, 48 h
[8] = compounds altering HSF1 focus formation in cells – imaging, Selleck Cancer Library (AID 1347162; in the data active means plate-normalised HSF1 focus index below about 0.46); details: human cells, HSF1 nuclear foci imaging, at 10 µM; SSMD: measured here: HSF1 foci SSMD mean; cell count: measured here: cell number; plate-normalised HSF1 focus index: stronger effect = lower value
[9] = MELAS cybrid and Rieske KO viability enhancers – cell-based, MELAS cybrids, Rieske KO mouse fibroblasts, CellTiter-Glo, primary screen (AID 1508586;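 active means mean z-score across replicates of 1.96 or higher in either the MELAS or the Rieske mutant cell line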;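 further: z relative to plate mean and SD of compound and empty wells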); details: low glucose
[10] = drug combination growth inhibition, ovarian cancer – cell-based, oncology-focused library, rucaparib conditional, profiling panel (AID 1508598); details: patient-derived ovarian cancer cells, CellTiter-Glo viability, 144 h, stronger effect = lower value
[11] = P. berghei load reduction in hepatocytes – cell-based, HepG2, luciferase luminescence, HepG2 viability, primary screen (AID 624349; in the data active means parasite load remaining mostly below about 12%, no sharp cut-off; inactive means mostly above about 10%;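 further: 100% = mean of DMSO negative control wells on the same plate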); details: P. berghei liver stage in HepG2, luciferase luminescence, concentration not given here; parasite load remaining: stronger effect = lower value; viability: measured here: HepG2 viability without parasites
[12] = growth inhibition of DIPG cells – cell-based, MIPE4.0 library, CellTiter-Glo luminescence, qHTS (AID 1347066; cut-off not given, nearly all actives have AC50 up to about 30 µM;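 further: cells exposed to compound for 48 hours before readout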); details: SU-DIPG-VI viability, CellTiter-Glo ATP luminescence
[13] = JHH-DIPG-1 glioma cell viability, MIPE5.0 library, CellTiter-Glo luminescence, qHTS (AID 1347067; cut-off not given, nearly all actives have AC50 up to about 26 µM;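 further: cells exposed to compound for 48 hours before readout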); details: JHH-DIPG-1 glioma viability, CellTiter-Glo ATP luminescence
[14] = growth inhibition of DIPG cells – cell-based, MIPE5.0 library, qHTS (AID 1347068; cut-off not given, nearly all actives have IC50 up to about 30 µM;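 on IC50: cells exposed to compound for 48 hours before viability readout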); details: SU-DIPG-XXV viability
[15] = stronger effect = lower value, cell number ratio, induced over uninduced
[16] = measured here: relative caspase fold change +Dox/-Dox
[17] = measured here: total cells with miR-34 induction, stronger effect = lower value
[18] = measured here: total cells without miR-34 induction
[19] = MELAS cybrid survival, CellTiter-Glo 48 h, stronger effect = higher value
[20] = Rieske KO mouse fibroblast survival, CellTiter-Glo 72 h
[21] = at 0.000305 µM, OCI-C5x cells, with rucaparib 10 µM, 100% = cells with rucaparib alone
[22] = at 0.000305 µM, OCI-C5x cells, without rucaparib
[23] = at 0.000305 µM, OCI-P5x cells, with rucaparib 20 µM, 100% = cells with rucaparib alone
[24] = at 0.000305 µM, OCI-P5x cells, without rucaparib
[25] = at 0.00122 µM, OCI-C5x cells, with rucaparib 10 µM, 100% = cells with rucaparib alone
[26] = at 0.00122 µM, OCI-C5x cells, without rucaparib
[27] = at 0.00122 µM, OCI-P5x cells, with rucaparib 20 µM, 100% = cells with rucaparib alone
[28] = at 0.00122 µM, OCI-P5x cells, without rucaparib
[29] = at 0.00488 µM, OCI-C5x cells, with rucaparib 10 µM, 100% = cells with rucaparib alone
[30] = at 0.00488 µM, OCI-C5x cells, without rucaparib
[31] = at 0.00488 µM, OCI-P5x cells, with rucaparib 20 µM, 100% = cells with rucaparib alone
[32] = at 0.00488 µM, OCI-P5x cells, without rucaparib
[33] = at 0.0195 µM, OCI-C5x cells, with rucaparib 10 µM, 100% = cells with rucaparib alone
[34] = at 0.0195 µM, OCI-C5x cells, without rucaparib
[35] = at 0.0195 µM, OCI-P5x cells, with rucaparib 20 µM, 100% = cells with rucaparib alone
[36] = at 0.0195 µM, OCI-P5x cells, without rucaparib
[37] = at 0.0781 µM, OCI-C5x cells, with rucaparib 10 µM, 100% = cells with rucaparib alone
[38] = at 0.0781 µM, OCI-C5x cells, without rucaparib
[39] = at 0.0781 µM, OCI-P5x cells, with rucaparib 20 µM, 100% = cells with rucaparib alone
[40] = at 0.0781 µM, OCI-P5x cells, without rucaparib
[41] = at 0.313 µM, OCI-C5x cells, with rucaparib 10 µM, 100% = cells with rucaparib alone
[42] = at 0.313 µM, OCI-C5x cells, without rucaparib
[43] = at 0.313 µM, OCI-P5x cells, with rucaparib 20 µM, 100% = cells with rucaparib alone
[44] = at 0.313 µM, OCI-P5x cells, without rucaparib
[45] = at 1.25 µM, OCI-C5x cells, with rucaparib 10 µM, 100% = cells with rucaparib alone
[46] = at 1.25 µM, OCI-C5x cells, without rucaparib
[47] = at 1.25 µM, OCI-P5x cells, with rucaparib 20 µM, 100% = cells with rucaparib alone
[48] = at 1.25 µM, OCI-P5x cells, without rucaparib
[49] = at 5 µM, OCI-C5x cells, with rucaparib 10 µM, 100% = cells with rucaparib alone
[50] = at 5 µM, OCI-C5x cells, without rucaparib
[51] = at 5 µM, OCI-P5x cells, with rucaparib 20 µM, 100% = cells with rucaparib alone
[52] = at 5 µM, OCI-P5x cells, without rucaparib

COc1cc2nccc(Oc3ccc(NC(=O)NC4CC4)c(Cl)c3)c2cc1C(N)=O
1.21: fold change [7, 16]
0.105: z-score [9, 20]
active: AC50 [2] 2.09 µM | AC50 [3] 2.35 µM | AC50 [4] 4.69 µM | AC50 [5] 4.68 µM | AC50 [6] 2.35 µM | viability [10, 51] 91.4% | viability [10, 52] 88.9%
83.2% and 92.7% and 92.2%: liver cell % of control [1]
6040: cell count [7, 18]
5580: cell count [7, 17]
6600: cell count [8]
2.76: SSMD [8]
inactive: parasite % of control [1] 3.46% and 6.57% and 21.7% | fold change [7, 15] 0.924 | plate-normalised HSF1 focus index [8] 1.14 | z-score [9, 19] -0.303 | viability [10, 21] 125% | viability [10, 22] 110% | viability [10, 23] 111% | viability [10, 24] 105% | viability [10, 25] 100% | viability [10, 26] 110% | viability [10, 27] 112% | viability [10, 28] 114% | viability [10, 29] 108% | viability [10, 30] 103% | viability [10, 31] 110% | viability [10, 32] 112% | viability [10, 33] 103% | viability [10, 34] 113% | viability [10, 35] 117% | viability [10, 36] 114% | viability [10, 37] 103% | viability [10, 38] 112% | viability [10, 39] 111% | viability [10, 40] 111% | viability [10, 41] 108% | viability [10, 42] 110% | viability [10, 43] 108% | viability [10, 44] 110% | viability [10, 45] 126% | viability [10, 46] 111% | viability [10, 47] 119% | viability [10, 48] 112% | viability [10, 49] 142% | viability [10, 50] 111%

Cc1[nH]c(/C=C2\C(=O)Nc3ccc(S(=O)(=O)N(C)c4cccc(Cl)c4)cc32)c(C)c1C(=O)N1CCN(C)CC1
active: AC50 [2] 9.34 µM | AC50 [3] 20.9 µM | AC50 [4] 23.5 µM | AC50 [5] 7.42 µM | AC50 [6] 7.42 µM | AC50 [12] 11.8 µM | AC50 [13] 8.33 µM
7040: cell count [8]
1.63: SSMD [8]
inactive: parasite load remaining [11] 38.5% | plate-normalised HSF1 focus index [8] 1.1
69.6%: viability [11]

COc1ccc(-c2oc3c(CC=C(C)C)c(O)cc(O)c3c(=O)c2O)cc1
active: AC50 [2] 20.9 µM | AC50 [5] 16.6 µM | AC50 [6] 18.6 µM
inactive: outcome [3] | outcome [4] | outcome [14]

CN1CC[C@@H](c2c(O)cc(O)c3c(=O)cc(-c4ccccc4Cl)oc23)[C@@H](O)C1
active: AC50 [2] 0.468 µM | AC50 [3] 0.105 µM | AC50 [4] 0.0743 µM | AC50 [5] 0.332 µM | AC50 [6] 0.468 µM | AC50 [13] 0.59 µM

CC1(C)Cc2c(-c3ccccc3)c(-c3ccc(Cl)cc3)c(CC(=O)O)n2C1
1.11: z-score [9, 20]
1.58: fold change [7, 16]
5520: cell count [7, 18]
inactive: outcome [3] | outcome [5] | outcome [14] | fold change [7, 15] 0.932 | z-score [9, 19] -0.384
5140: cell count [7, 17]
active: AC50 [2] 26.3 µM | AC50 [4] 18.7 µM

C[C@@H](Oc1cc(-c2cnn(C3CCNCC3)c2)cnc1N)c1c(Cl)ccc(F)c1Cl
5640: cell count [8]
active: AC50 [2] 4.68 µM | AC50 [3] 16.6 µM | AC50 [4] 14.8 µM | AC50 [5] 2.63 µM | AC50 [6] 1.66 µM | AC50 [12] 20.9 µM | AC50 [13] 8.33 µM | IC50 [14] 4.68 µM | viability [10, 35] 98.3% | viability [10, 36] 96.4% | viability [10, 40] 98.8% | viability [10, 44] 94.2% | viability [10, 47] 72.6% | viability [10, 48] 79.6% | viability [10, 49] 10.7% | viability [10, 50] 91.2% | viability [10, 51] 6.65% | viability [10, 52] 13.1%
-10.4: SSMD [8]
inactive: plate-normalised HSF1 focus index [8] 0.639 | viability [10, 21] 129% | viability [10, 22] 131% | viability [10, 23] 112% | viability [10, 24] 105% | viability [10, 25] 124% | viability [10, 26] 125% | viability [10, 27] 103% | viability [10, 28] 107% | viability [10, 29] 136% | viability [10, 30] 133% | viability [10, 31] 106% | viability [10, 32] 104% | viability [10, 33] 123% | viability [10, 34] 121% | viability [10, 37] 125% | viability [10, 38] 121% | viability [10, 39] 103% | viability [10, 41] 118% | viability [10, 42] 124% | viability [10, 43] 101% | viability [10, 45] 117% | viability [10, 46] 116%

COc1cc2nccc(Oc3ccc(NC(=O)C4(C(=O)Nc5ccc(F)cc5)CC4)cc3)c2cc1OC
1.25 and 1.04: z-score [9, 20]
1810 and 3700: cell count [7, 17]
1540 and 3490: cell count [7, 18]
0.894 and 0.677: fold change [7, 16]
active: AC50 [2] 13.2 µM | AC50 [3] 2.35 µM | AC50 [4] 4.69 µM | AC50 [5] 16.6 µM | AC50 [6] 7.42 µM | AC50 [13] 11.8 µM | IC50 [14] 8.33 µM | viability [10, 23] 85.5% | viability [10, 24] 68.9% | viability [10, 27] 59.2% | viability [10, 28] 22.8% | viability [10, 31] 94.7% | viability [10, 32] 99.9% | viability [10, 35] 94.3% | viability [10, 39] 93.1% | viability [10, 43] 87.8% | viability [10, 44] 94.8% | viability [10, 47] 84.5% | viability [10, 48] 91.5% | viability [10, 51] 74.7% | viability [10, 52] 85.4%
inactive: fold change [7, 15] 1.18 and 1.06 | z-score [9, 19] -0.475 and -0.436 | viability [10, 21] 114% | viability [10, 22] 126% | viability [10, 25] 115% | viability [10, 26] 119% | viability [10, 29] 110% | viability [10, 30] 114% | viability [10, 33] 118% | viability [10, 34] 122% | viability [10, 36] 101% | viability [10, 37] 127% | viability [10, 38] 115% | viability [10, 40] 101% | viability [10, 41] 130% | viability [10, 42] 129% | viability [10, 45] 147% | viability [10, 46] 133% | viability [10, 49] 146% | viability [10, 50] 133%
